Reference: PubChem BioAssay (NCATS)
Inconclusive results are not listed. The source made the active and inactive calls. The call rests on the fitted dose curve; in most records, active means well fitted curve in the direction sought with a large enough effect; inconclusive means small, poorly fitted or top-dose-only effect, or another doubt; inactive means no such curve, though single readings can be large; an effect the other way counts as inactive or inconclusive.

Assays:
[1] = molecular target: Cellular tumor antigen p53 (Homo sapiens) (UniProt P04637); test: Primary qHTS for small molecule compounds that upregulate eGFP-tagged delta133p53alpha (in N-terminal) cells. (AID 2060322); details: NCI-H358 eGFP-delta133p53alpha fluorescence, 24 h; activation: active compounds read high;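 further: series mostly up to about 56 µM; 0% = DMSO vehicle and 100% = reference activator; nearly all actives have a fitted effect of over 75% in size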
Outline: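 NCI-H358 cells pre-induced 24 h with 10 ng/ml doxycycline to express N-terminal eGFP-delta133p53alpha, then dosed 24 h at 37C without doxycycline; fixed, Hoechst-stained, GFP intensity by laser scanning cytometry, normalized to DMSO (0%) and 57.5 uM 5-azacytidine (100%).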

[2] = molecular target: Aldehyde dehydrogenase, mitochondrial (Homo sapiens) (UniProt P05091); test: qHTS for Inhibitors of the Aldehyde Dehydrogenase Family (ALDH2) Primary screen (AID 2061308);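 further: plate controls were vehicle for no effect and reference inhibitor for full effect; nearly all actives have a fitted effect of over 55% in size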
[3] = molecular target: Retinaldehyde dehydrogenase 3 (Homo sapiens) (UniProt P47895); test: qHTS for Inhibitors of the Aldehyde Dehydrogenase Family (ALDH1A3) Validation screen (AID 2061312); further: on the % scale 0 is the no-effect control and ±100 the full control effect; nearly all actives have a fitted effect of over 45% in size
[4] = molecular target: Retinaldehyde dehydrogenase 3 (Homo sapiens) (UniProt P47895); test: qHTS for Inhibitors of the Aldehyde Dehydrogenase Family (ALDH1A3) Primary screen (AID 2061315);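 further: plate controls were DMSO vehicle for no effect and reference inhibitor for full effect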

Sequence of Cellular tumor antigen p53 (Homo sapiens) (P04637 whole entry, looked up): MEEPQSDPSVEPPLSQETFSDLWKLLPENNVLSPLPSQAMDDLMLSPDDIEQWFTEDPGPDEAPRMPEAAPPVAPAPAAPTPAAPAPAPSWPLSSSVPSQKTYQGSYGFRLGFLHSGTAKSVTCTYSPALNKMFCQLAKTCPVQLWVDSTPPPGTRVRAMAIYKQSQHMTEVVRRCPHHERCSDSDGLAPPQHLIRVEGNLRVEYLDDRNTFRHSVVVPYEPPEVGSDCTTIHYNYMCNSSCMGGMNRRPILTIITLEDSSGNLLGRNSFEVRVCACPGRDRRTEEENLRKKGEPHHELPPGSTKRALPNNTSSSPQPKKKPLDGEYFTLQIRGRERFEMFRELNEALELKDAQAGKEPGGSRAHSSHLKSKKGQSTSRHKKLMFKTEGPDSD

CCOC(=O)[C@H](CCc1ccccc1)CC1(C(=O)N[C@H]2CCc3ccccc3N(CC(=O)O)C2=O)CCCC1
inactive: activation [1] 6.21% | Potency [2] | Potency [3] | Potency [4]

O=C(O)CC1CCC(c2ccc(-c3ccc4nc(C(=O)NCc5ccc(OC(F)(F)F)cc5)cn4c3)cc2)CC1 (stereo not drawn)
inactive: activation [1] 9.07% | Potency [2] | Potency [3] | Potency [4]

CCOC(=O)c1sc(NC(=O)[C@H](C(C)C)n2c(=O)[nH]c3ccccc3c2=O)nc1C
inactive: activation [1] 14.3% | Potency [2] | Potency [3] | Potency [4]

Cc1onc(-c2ccccc2Cl)c1C(=O)N(C)c1ccc(Cl)cc1
inactive: activation [1] -1.43% | Potency [2] | Potency [3] | Potency [4]

COc1cc(Br)c(S(=O)(=O)Nc2ccc(Cl)c(O[C@@H]3CCN(C)C3)c2)cc1OC
inactive: activation [1] 21.5% | Potency [2] | Potency [3] | Potency [4]

COc1ccc(C2(CNC(=O)c3ccc(NC(=O)c4ccco4)cc3)CCOCC2)cc1
inactive: activation [1] 5.25% | Potency [2] | Potency [3] | Potency [4]

N[C@@H]1c2cccnc2[C@H](OC(=O)N2CCC(n3c(=O)[nH]c4ncccc43)CC2)CC[C@H]1c1cccc(F)c1F
inactive: activation [1] -10.5% | Potency [2] | Potency [3] | Potency [4]
